Measured values taken from ChEMBL document CHEMBL3988442, “University of Dundee, Small-Polar-MMV Screening Library” (2021).
In all, about 53,000 compounds went through this assay and about 900 (1.7%) showed an effect of 50% or more. The sample holds strong results, similar compounds and a random draw of the others, so the mix is not that of the screen.

System: Mycobacterium tuberculosis
Experiment: Cornell - Phenotypic assay to identify agents that inhibit growth of Mycobacterium tuberculosis
Assay type: functional
Parameters: scale not given: direction of the effect not stated beside the values
Conditions: 10 mM as filed; unlikely as a test dose

SMILES	Percent Effect
CC(=O)N1CCC(Cc2cccc(-c3ccnn3C)n2)CC1	35.75%
Cc1ccc(-c2cc(C(=O)NC(C)C(=O)N3CCCCC3)on2)cc1 (stereo not drawn)	17.57%
Cc1noc(C)c1CN(C)Cc1csc(-c2ccc(F)cc2)n1	39.26%
Fc1ccccc1-c1cccc(C2CCCN(C3CCOCC3)C2)n1 (stereo not drawn)	36.89%
CCOc1ccccc1-c1cc(N)[nH]n1.Cl	108.1%
Cc1nc(N2CCCC2)nc(C)c1NS(C)(=O)=O	7.192%
Cc1c(-c2nc3cc(S(=O)(=O)N4CCCC4)ccc3n2C)cnn1C	-4.812%
Cn1ncc2c(N3CCC(CCO)CC3)nc(C(C)(C)C)nc21	26.71%
CC(C)CCC(=O)Nc1ccc2oc(=O)n(CCN(C)C)c2c1	-39.6%
COc1cccc(-c2cc(C(=O)N3N=C(C)CC3(O)C(F)(F)F)[nH]n2)c1 (stereo not drawn)	58.69%
COCC(=O)NC(c1ccccc1)c1ccc2c(c1)CCCO2 (stereo not drawn)	34.89%
COc1ccc(CNC(C)c2cccc(Cl)c2)c(OC)c1OC (stereo not drawn)	-6.089%
Cc1ncncc1-c1ccnc(N)n1	1.831%
O=C(c1cc(COc2ccc3c(c2)OCO3)[nH]n1)N1CCCC1	105.4%
Cc1ncc(-c2ccnc(NCCc3ccc(F)cc3)n2)c(=O)[nH]1	-5.112%
Cn1ncc2c1NC(=O)CC2c1c(F)cccc1Cl (stereo not drawn)	13.6%
Cc1cc(-c2cnc(NC3CC3)nc2-c2ccco2)on1	47.86%
Cc1cc(C)n(C2CCN(S(=O)(=O)N3CCOCC3)CC2)n1	-10.91%
CC(C)(C)n1ncc2c(=O)[nH]c(N3CCN(CC(F)F)CC3)nc21	62.42%
O=C(NCCC1=CCCCC1)c1cc(-c2ccc(O)cc2)n[nH]1	22.09%
CCc1ccc(S(=O)(=O)Nc2ccn(CC(=O)OC)n2)cc1	68.94%
COc1cccc(N2CCN(Cc3ccc4ccn(C)c4c3)CC2=O)c1	57.23%
c1ccc2sc(CN3CCCC3c3noc(C4CC4)n3)nc2c1 (stereo not drawn)	50.21%
CCOC(C)c1nc(Cn2cccn2)cs1 (stereo not drawn)	9.263%
CCSc1cc(C(=O)NCCc2nnc(-c3ccco3)[nH]2)ccn1	-11.72%
Cc1csc(CNC(=O)N2CCN(Cc3ccco3)CC2)n1	5.266%
Fc1ccc(C(NCc2nnc(C3CC3)o2)C2CCC2)cc1 (stereo not drawn)	14.86%

SMILES	Percent Effect
CNC(=O)CS(=O)(=O)C1CCN(S(=O)(=O)c2ccccc2Br)CC1	7.561%
COc1ccc(CN2CCn3cc(CN4CCN(C)CC4)nc3C2)cc1.O=C(O)C(F)(F)F.O=C(O)C(F)(F)F.O=C(O)C(F)(F)F	3.435%
Cc1oc(-c2ccsc2)nc1CC(=O)NCC(C)(C)CN(C)C	3.653%
O=C1CN([C@@H]2CC[C@@H](NS(=O)(=O)c3ccccc3F)[C@H]2O)CCN1	-3.18%
CCC(CO)NCc1ccc(-c2ccccc2)o1.Cl (stereo not drawn)	5.639%
COc1ccc(N(C(=O)c2ccccn2)C(C)C)cc1F	9.62%
CN1CCCCCC1C(=O)NCCCn1ncc2ccccc21 (stereo not drawn)	28.62%
O=C(NCC(O)c1ccoc1)Nc1cccs1 (stereo not drawn)	104.6%
O=C(CCc1ccsc1)Nc1cccnc1N1CCCC1	8.029%
CC(C)NC(=O)Cc1cnc(-n2cccc2)s1	43.3%
CNC(=O)CN1CCOCC12CCN(C(=O)c1ccc(C)cc1)CC2.O=C(O)C(F)(F)F	15.73%
O=C1COc2cc(C(=O)NS(=O)(=O)c3ccc(F)c(F)c3)ccc2N1	-19.76%
Cc1cccc(SC2CCN(C(=O)CCCn3cnnn3)CC2)c1	50.26%
Cc1csc(N2CCN(C(=O)c3c(C)oc(C)c3C)CC2)n1	16.26%
O=C(CCn1nc(C(F)(F)F)c(Cl)c1C1CC1)NN1CCOCC1	6.641%
O=C(NCCCO)Nc1cnc2cc(Cl)ccc2c1O	81.69%
N#CCCCOc1cccnc1NC(=O)CC1CCCCC1	-14.31%
CC[C@H](C)Nc1nccc(-c2cnc3sccn3c2=O)n1	-1.989%
Cc1ccc([C@]2(O)CC[C@H]3CN(Cc4ccccc4F)C[C@H]32)nc1.O=C(O)CC(O)(CC(=O)O)C(=O)O	8.735%
CCOC(=O)[C@]12CCCN(Cc3cccs3)C[C@H]1CN(CCOC)C2.O=C(O)C(F)(F)F.O=C(O)C(F)(F)F	11.02%
Cc1noc(NC(=O)c2ccccc2)n1	-1.268%
CC(Cn1cncc1-c1cnn(Cc2ccccc2)c1)N1CCCCC1.Cl (stereo not drawn)	58.13%
CN(Cc1cccnc1)[C@@H]1CN(c2ccccn2)[C@@H]2CCCO[C@H]12	3.977%
Cc1ccsc1CN(CCN(C)C)Cc1ccccn1	3.624%
CC(=O)N1CC[C@@H]2O[C@@H](COCC(=O)N3CCCC3)CC[C@@H]21	-45.3%
O=C(O)c1cc(NS(=O)(=O)c2ccccc2F)ccc1N1CCSCC1	-53.64%
